# From PubChem BioAssay (NCI)
# The panel holds about 83,000 compounds, 20% with a hit somewhere; the sample as a whole holds those more often.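 Single-dose data. Exposure time 48 hours. Values below 10 considered active.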 Activity calls are given as the source filed them.
# Test system: MDA-MB-468 breast
# Experiment: NCI-60 one-dose screen, 48 h (100 = growth as untreated, 0 = no growth, -100 = all killed)
# Conditions: 10 µM unless noted
row,Compound,growth
1,COc1ccc(COC(=O)CC(C)C)cc1,102% (inactive)
2,Cc1cn(-c2cccc(NC(=O)c3ccc(C)c(Nc4nccc(-c5cccnc5)n4)c3)c2)cn1,-41.4% (active)
3,CCCCCC(=O)OCCC1CCCCC1,99% (inactive)
4,COc1ccc(-c2nc(SCC(=O)Nc3ccc(C(=O)/C=C/c4ccc(Cl)cc4)cc3)[nH]c(=O)c2C#N)cc1,39.4% (inactive)
5,O=C1Cc2ccccc2C(=O)O1,112% (inactive)
6,O=[N+]([O-])c1cnc(Sc2ccncn2)c([N+](=O)[O-])c1,-44.4% (active)
7,O=C(c1nc2ccccc2[nH]1)C1C(c2cccc([N+](=O)[O-])c2)C2CC3CCCCC3N2[C@@]12C(=O)Nc1cc(Cl)ccc12 (some centres undefined),1.53% (active)
8,O=C(O)c1cccc2c1Cc1cc([N+](=O)[O-])ccc1-2,113% (inactive)
9,CCCCCCC(C)(O)c1ccccc1 (centres undefined),117% (inactive)
10,C[C@]12C=CC(=O)C=C1[C@@H](F)C[C@@H]1[C@@H]2[C@@H](O)C[C@@]2(C)[C@H]1CC[C@]2(O)C(=O)CO,123% (inactive)
11,COc1ccc(-c2nc3sccn3c2/C=C/C(=O)c2c[nH]c3ccccc23)cc1,62.6% (inactive)
12,O=S(=O)(Cc1cccc2c(CS(=O)(=O)c3ccc(Cl)cc3)cccc12)c1ccc(Cl)cc1,97% (inactive)
13,Cn1cc(-c2cc(N)n3nc(-c4cn(C)c5ccccc45)cc3n2)c2ccccc21,75% (inactive)
14,O=NN(CCCl)C(=O)Nc1ccc(NC(=O)N(CCCl)N=O)cc1,96.4% (inactive)
15,Nc1c(C(=O)Nc2c(Cl)cccc2Cl)sc2nc3c(cc12)CCCCC3,32.1% (inactive)
16,COc1ccc(-c2nsc3c2NC(=O)CC3c2cccc(F)c2)cc1 (centres undefined),19.7% (inactive)
17,CC1SC(c2c(Cl)cccc2Cl)N(NC(=O)c2[nH]c3ccc(F)cc3c2-c2ccccc2)C1=O (centres undefined),66.8% (inactive)
18,Cc1ccc(NC(=O)c2sc3nc(C)c(C(=O)c4ccccc4)cc3c2N)cc1,79% (inactive)
19,O=Nc1ccccc1N=O,91.7% (inactive)
20,c1ccc2[nH]c(-c3ccc(Nc4nc(N5CCCC5)nc5[nH]ncc45)cc3)nc2c1,-38.5% (active)
21,CC(C)(C)OC(=O)Nc1ccc2c(c1)C(NC(=O)Nc1cccc(C#N)c1)CC(C)(C)O2 (centres undefined),-5.73% (active)
22,CC1(C)CC[C@]2(C(=O)O)CC[C@]3(C)C(=CC[C@@H]4[C@@]5(C)C/C(=C/c6ccco6)C(=O)C(C)(C)[C@@H]5CC[C@]43C)[C@@H]2C1,-3.74% [100 µM] (active)
23,COc1cccc2c1-c1ccccc1C2=O,39.3% (inactive)
24,OC1CCN(CCCOc2c3ccccc3nc3c2oc2ccc(Cl)cc23)CC1,-8.36% (active)
25,CCOc1cc(/C=N\NC(=O)N/N=C/c2ccc(O)c(OCC)c2)ccc1O,3.75% (active)
26,CC(C)CCC[C@@H](C)[C@H]1CC[C@H]2[C@@H]3CC[C@H]4C/C(=N/O)CC[C@]4(C)[C@H]3CC[C@]12C,99% (inactive)
27,CC1CCCCN1CCCNC(=O)c1ccc2c(c1)sc1nc(-c3ccc(F)cc3)cn12 (centres undefined),96.3% (inactive)
28,NC(N)=Nc1ccc(Oc2cccc(Nc3ccc(Br)c(C(F)(F)F)c3)c2)cc1,-10.6% (active)
29,CC(C)=CCC/C(C)=C/CC/C(C)=C/CC/C(C)=C/CSC[C@H](NC(=O)CCCCCN1CCN(C)CC1)C(=O)NC1CCCCC1,79.2% (inactive)
